Composite z-score and z-score data for 8 compounds are collected here from PubChem BioAssay.

Calls of active or inactive are those of the source.

The subject of assay [1] is PRMT1 (protein arginine N-methyltransferase 1). Description: small molecules binding arginine methyltransferase PRMT1 – biochemical, small-molecule microarray, 635 nm fluorescence, primary screen (AID 1088).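 Note: binding of Prmt1 protein to compounds spotted on small-molecule microarray slides.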 To be noted: higher = more signal.
The nature of assay [2]: growth effects on S. cerevisiae YJM789 – YJM789 clinical isolate, OD600, 24 h, basal, primary screen (AID 1089).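 Note: growth of clinical yeast isolate S. cerevisiae YJM 789 seeded 1000 cells per well; test concentration not given here.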 To be noted: higher = more signal, called active from +8 up or from −8 down.
Assay [3] is described as follows: S. pombe growth modifiers, basal conditions – strain 972, OD600, 24 h, no modulator, primary screen (AID 1090).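 Note: basal condition with compound alone and no growth modifier present; test concentration not given here.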 To be noted: S. pombe 972 growth, higher = more signal, called active from +8 up or from −8 down.
The nature of assay [4]: budding yeast growth modifiers under rapamycin – strain BY4716, OD600, 96 h, primary screen (AID 1091). Note: test concentration not given here. To be noted: S. cerevisiae BY4716 + rapamycin, higher = more signal, called active from +8 up or from −8 down.
Assay [5] addresses Torsin-1A-interacting protein 2 (Homo sapiens) (UniProt Q8NFQ8). As to the kind of experiment: small molecules binding lysate-expressed LULL1 – cell lysate, human LULL1 lysate, 635/667 nm fluorescence, primary screen (AID 1092).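 Note: probe is lysate of COS7 cells overexpressing human LULL1; score merges per-feature 667 nm fluorescence with signal-to-noise.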 Conditions: small-molecule microarray, hLULL1 lysate binding, 635 nm fluorescence; higher = more signal.
Assay [6] is described as follows: optical density change of DRC41 E. coli – strain DRC41, OD650, 24 h, E. coli filamentation project, primary screen (AID 1093).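 Note: MC1000 strain lacking acrAB efflux and sulA so SOS filamentation is blocked; test concentration not given here.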 To be noted: E. coli DRC41 growth, higher = more signal, called active from +8 up or from −8 down.
A short description of assay [7]: probe aLefty2 binding to arrayed compounds – biochemical, biotinylated probe, 635/667 nm fluorescence, primary screen (AID 1094).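 Note: score merges spot fluorescence near 667 nm with spot signal-to-noise ratio.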 Conditions: small-molecule microarray, higher = more signal.
Assay [8] has as its system Noggin (protein binding on small-molecule microarray). As to the kind of experiment: small molecules binding Noggin protein – biochemical, 635/667 nm fluorescence, primary screen (AID 1095).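 Note: score merges 667 nm feature fluorescence with signal to noise over triplicate slides.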 To be noted: 635 nm fluorescence, higher = more signal.
In assay [9] the target is Neurogenic locus notch homolog protein 3 (Homo sapiens) (UniProt Q9UM47). Description: small molecules binding NOTCH3 protein – biochemical, 635/667 nm fluorescence, primary screen (AID 1096). Conditions: small-molecule microarray, 635 nm fluorescence, higher = more signal.
Neurogenic locus notch homolog protein 3 (Homo sapiens), sequence (Q9UM47 whole entry, looked up): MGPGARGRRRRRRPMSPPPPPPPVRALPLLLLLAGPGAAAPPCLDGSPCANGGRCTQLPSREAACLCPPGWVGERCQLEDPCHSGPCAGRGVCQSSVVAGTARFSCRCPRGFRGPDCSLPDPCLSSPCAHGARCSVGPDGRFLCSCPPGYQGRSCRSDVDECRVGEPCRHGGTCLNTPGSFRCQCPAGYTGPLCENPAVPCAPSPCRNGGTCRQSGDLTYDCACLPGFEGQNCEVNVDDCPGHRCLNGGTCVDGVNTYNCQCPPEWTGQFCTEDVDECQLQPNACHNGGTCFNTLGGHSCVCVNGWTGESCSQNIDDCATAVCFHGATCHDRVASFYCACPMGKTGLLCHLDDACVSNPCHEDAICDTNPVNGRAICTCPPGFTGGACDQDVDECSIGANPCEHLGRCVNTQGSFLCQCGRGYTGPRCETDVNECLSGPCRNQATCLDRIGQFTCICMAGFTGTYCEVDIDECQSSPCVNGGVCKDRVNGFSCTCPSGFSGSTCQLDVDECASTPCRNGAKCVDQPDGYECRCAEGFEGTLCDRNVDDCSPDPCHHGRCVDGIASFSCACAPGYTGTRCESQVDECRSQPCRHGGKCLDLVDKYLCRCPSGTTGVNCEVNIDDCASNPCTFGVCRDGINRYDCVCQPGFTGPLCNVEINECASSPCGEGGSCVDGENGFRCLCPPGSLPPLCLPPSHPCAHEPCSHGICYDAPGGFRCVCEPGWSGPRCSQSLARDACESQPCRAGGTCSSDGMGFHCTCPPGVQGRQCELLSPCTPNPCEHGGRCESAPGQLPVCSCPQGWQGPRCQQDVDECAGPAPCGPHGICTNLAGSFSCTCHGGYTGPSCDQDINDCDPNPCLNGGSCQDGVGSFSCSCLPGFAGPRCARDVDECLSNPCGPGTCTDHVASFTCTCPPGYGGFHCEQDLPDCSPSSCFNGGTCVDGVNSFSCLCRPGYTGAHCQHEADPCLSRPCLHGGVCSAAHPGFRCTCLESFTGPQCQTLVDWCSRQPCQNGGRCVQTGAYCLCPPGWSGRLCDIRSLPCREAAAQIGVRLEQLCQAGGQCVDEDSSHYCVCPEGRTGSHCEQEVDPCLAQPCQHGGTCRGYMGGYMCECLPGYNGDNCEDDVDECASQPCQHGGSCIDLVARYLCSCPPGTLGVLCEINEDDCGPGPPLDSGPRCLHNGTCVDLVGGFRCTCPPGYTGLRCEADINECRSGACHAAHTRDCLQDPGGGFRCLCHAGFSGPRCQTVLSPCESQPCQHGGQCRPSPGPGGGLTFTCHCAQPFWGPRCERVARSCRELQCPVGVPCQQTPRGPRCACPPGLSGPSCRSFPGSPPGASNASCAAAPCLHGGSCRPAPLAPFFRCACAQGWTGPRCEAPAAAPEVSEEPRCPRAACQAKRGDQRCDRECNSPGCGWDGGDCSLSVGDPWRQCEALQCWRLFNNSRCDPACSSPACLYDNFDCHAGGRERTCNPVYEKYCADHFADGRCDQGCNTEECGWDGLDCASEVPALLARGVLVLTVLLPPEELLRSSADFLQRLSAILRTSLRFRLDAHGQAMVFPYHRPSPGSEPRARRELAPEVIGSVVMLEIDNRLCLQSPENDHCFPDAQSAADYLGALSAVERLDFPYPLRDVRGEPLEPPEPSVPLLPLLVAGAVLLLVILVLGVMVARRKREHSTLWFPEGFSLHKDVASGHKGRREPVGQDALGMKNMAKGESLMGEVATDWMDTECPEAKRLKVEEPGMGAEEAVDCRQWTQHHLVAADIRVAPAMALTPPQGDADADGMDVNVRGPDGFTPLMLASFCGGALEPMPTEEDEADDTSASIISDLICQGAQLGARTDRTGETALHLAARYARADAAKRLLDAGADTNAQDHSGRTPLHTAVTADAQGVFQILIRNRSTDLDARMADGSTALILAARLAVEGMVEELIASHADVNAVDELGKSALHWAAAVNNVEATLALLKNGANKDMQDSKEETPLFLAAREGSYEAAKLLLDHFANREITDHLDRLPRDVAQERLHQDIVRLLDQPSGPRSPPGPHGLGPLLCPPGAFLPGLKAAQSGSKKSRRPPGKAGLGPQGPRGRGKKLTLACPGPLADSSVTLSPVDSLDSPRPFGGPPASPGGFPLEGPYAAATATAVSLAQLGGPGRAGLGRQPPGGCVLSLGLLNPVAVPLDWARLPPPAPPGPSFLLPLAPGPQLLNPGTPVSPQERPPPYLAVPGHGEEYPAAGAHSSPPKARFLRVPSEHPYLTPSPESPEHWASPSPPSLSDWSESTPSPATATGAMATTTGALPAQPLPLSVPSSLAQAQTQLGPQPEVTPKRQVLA
The nature of assay [10]: probe aEGFR binding to arrayed compounds – biochemical, biotinylated probe, 635/667 nm fluorescence, primary screen (AID 1097).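 Note: probe is a biotinylated anti-EGFR antibody binding compounds printed on slides; score combines fluorescence near 667 nm and signal to noise of each spot.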 To be noted: small-molecule microarray, higher = more signal.

Torsin-1A-interacting protein 2 (Homo sapiens), sequence (Q8NFQ8 whole entry, looked up): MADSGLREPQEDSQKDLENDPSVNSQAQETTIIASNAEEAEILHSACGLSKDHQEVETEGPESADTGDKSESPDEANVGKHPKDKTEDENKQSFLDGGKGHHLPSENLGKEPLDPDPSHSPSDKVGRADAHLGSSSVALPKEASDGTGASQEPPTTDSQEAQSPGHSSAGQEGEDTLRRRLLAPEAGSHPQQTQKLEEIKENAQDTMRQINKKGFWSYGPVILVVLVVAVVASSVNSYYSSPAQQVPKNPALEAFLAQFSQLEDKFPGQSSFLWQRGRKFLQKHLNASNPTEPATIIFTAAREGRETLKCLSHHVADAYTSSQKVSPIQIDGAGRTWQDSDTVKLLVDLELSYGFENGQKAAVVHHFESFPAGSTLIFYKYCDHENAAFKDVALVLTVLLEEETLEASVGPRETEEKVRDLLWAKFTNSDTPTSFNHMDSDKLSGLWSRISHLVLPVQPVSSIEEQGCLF

For the compound `CCOC(=O)C=Cc1cc([N+](=O)[O-])ccc1O`, the composite z-score in assay [1] was 0.385; in assay [5] it was 0.381; in assay [7] it was -0.088; in assay [8], -0.609; in assay [9], -0.465; in assay [10], -0.141. Further, the z-score is -1.21 (inactive) in assay [2], -0.201 (inactive) in assay [3], -1.62 (inactive) in assay [4] and -0.828 (inactive) in assay [6].

On to `COCC(=C=CC[C@H](O)c1ccccc1OCCO)C[C@H](O)c1cc(Cl)cc(Cl)c1O`, for which the composite z-score in [1] is 1.45; in assay [5] it was 2.7; in [7], -0.0653; in assay [8], 0.653; in assay [9], 1.03; in [10], -0.0703. For the same compound, the z-score is -24.4 (active) in assay [2], -20.3 (active) in [3], -4.61 (inactive) in [4] and -0.628 (inactive) in assay [6].

As to `[N-]=[N+]=NCc1ccccc1C[C@]1(C(=O)NCC(O)CO)N=C(c2ccc(OCCCO)cc2)O[C@H]1c1ccccc1` (stereo not given in full), the composite z-score in assay [1] is -0.434; in [5], 2.62; in [7] it was 0.38; in assay [8], -0.918; in assay [9], -1.29; in assay [10] it was -0.0758. Further, the z-score in assay [2] is -0.0234 (inactive); in assay [3], 0.559 (inactive); in [4] it was -1.04 (inactive); in assay [6], 0.478 (inactive).

Turning to `Cc1ccc(S[C@]2(C(=O)NCCN3CCOCC3)CC(=O)N(Cc3ccccc3)[C@@H]2c2ccc(CO)cc2I)cc1`, the composite z-score in [1] is 0.01; in [5] it was 2.07; in assay [7], 0.0769; in assay [8], -1.57; in assay [9], -0.791; in [10], -0.378. Further, the z-score in assay [2] was -0.605 (inactive); in assay [3], -3 (inactive); in assay [4], 0.576 (inactive); in assay [6], -1.17 (inactive).

On to `[N-]=[N+]=NCc1ccccc1[C@@H]1OC(c2ccc(OCCCO)cc2)=N[C@]1(Cc1ccccc1N=[N+]=[N-])C(=O)N1CCOCC1`, for which the composite z-score in assay [1] stood at 1.55; in [5], 3.25; in [7] it was 0.295; in assay [8] it was 1.04; in assay [9], 1.04; in assay [10], 0.246. Besides, the z-score in assay [2] is -1.29 (inactive); in [3], -1.59 (inactive); in assay [4] it was 4.14 (inactive); in [6], -0.667 (inactive).

`CCOc1cc(C(O)C2C=CC3C(=O)N(c4ccccc4)C(=O)C3N2Nc2ccccc2)ccc1O` (stereo not given): the composite z-score is 0.408 in assay [1]; 3.52 in assay [5]; -0.0371 in assay [7]; -0.419 in assay [8]; 0.498 in assay [9]; 0.0192 in assay [10]. Moreover, the z-score in [2] was 0.881 (inactive); in assay [3] it was -0.692 (inactive); in assay [4] it was 1.2 (inactive); in [6] it was 0.374 (inactive).

As for `C=CCNC(=O)[C@@H]1[C@H]2C(=O)O[C@H](c3ccccc3)[C@H](c3ccccc3)N2[C@H](c2ccc(OCCO)cc2)[C@@]12C(=O)Nc1ccc(C#Cc3ccc(OC)cc3)cc12`, the composite z-score in assay [1] turned out to be 1.55; in assay [5], 2.48; in assay [7], 0.182; in [8], 1.22; in [9] it was 1.08; in assay [10], 0.116. Further, the z-score in assay [2] was 2.34 (inactive); in assay [3], 0.961 (inactive); in assay [4] it was 4.49 (inactive); in assay [6], 0.838 (inactive).

`[N-]=[N+]=Nc1ccccc1C[C@]1(C(=O)NCC(O)CO)N=C(c2ccc(OCCCO)cc2)O[C@H]1c1ccccc1N=[N+]=[N-]` (stereo not given in full): the composite z-score in [1] was -0.918; in assay [5] it was 2.98; in assay [7] it was 0.334; in assay [8] it was -0.609; in assay [9], 0.203; in assay [10], 0.383. Further, the z-score in [2] was 0.637 (inactive); in assay [3], -0.824 (inactive); in [4], 0.0558 (inactive); in assay [6] it was 0.774 (inactive).
